Source: PubChem BioAssay (NCATS)
Unmarked numbers belong to inactive results. Records with an inconclusive call do not appear. Entries that show only a call come without a potency. The source made the active and inactive calls. Unless noted, calls follow the shape of the dose curve; as a rule, active = well fitted curve in the direction sought with a large enough effect; inconclusive = small, poorly fitted or top-dose-only effect, or another doubt; inactive = no such curve, though single readings can be large; an effect the other way counts as inactive or inconclusive.

What was measured:
[1] = target: Lysosomal acid glucosylceramidase (Homo sapiens) (UniProt P04062); assay: Glucocerebrosidase-p2 (AID 348; in the data active = potency below about 10 µM; also: potency is read from the fitted curve at half-maximal effect); conditions: purified GBA, blue fluorogenic substrate, 40 min
Lysosomal acid glucosylceramidase (Homo sapiens), sequence (P04062 whole entry, looked up): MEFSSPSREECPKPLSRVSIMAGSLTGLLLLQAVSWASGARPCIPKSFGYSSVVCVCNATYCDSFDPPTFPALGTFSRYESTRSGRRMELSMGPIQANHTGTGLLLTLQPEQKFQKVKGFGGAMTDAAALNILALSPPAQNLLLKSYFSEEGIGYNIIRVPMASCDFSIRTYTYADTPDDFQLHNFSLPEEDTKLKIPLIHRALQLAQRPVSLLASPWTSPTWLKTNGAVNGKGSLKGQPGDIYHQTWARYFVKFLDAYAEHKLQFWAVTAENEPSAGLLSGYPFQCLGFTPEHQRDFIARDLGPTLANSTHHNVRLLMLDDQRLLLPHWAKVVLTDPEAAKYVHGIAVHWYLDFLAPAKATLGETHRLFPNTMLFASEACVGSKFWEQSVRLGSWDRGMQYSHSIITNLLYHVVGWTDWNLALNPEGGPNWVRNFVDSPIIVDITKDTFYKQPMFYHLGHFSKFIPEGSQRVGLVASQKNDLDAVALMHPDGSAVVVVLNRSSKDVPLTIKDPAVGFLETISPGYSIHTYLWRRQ
How it was run: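 Normal human glucocerebrosidase (0.2 nM) with blue fluorogenic substrate (80 uM final) in citrate/phosphate pH 5.9 with 10mM sodium taurocholate, 0.01% tween-20; 40 min RT, NaOH/glycine stop; fluorescence Ex 365/Em 440; AC50 from a titration from 0.6 nM upwards.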

[2] = AP1 Signaling Pathway (AID 357; active = well fitted curve in either direction with a large enough effect, not every such curve was filed as active); conditions: ME-180 AP-1-bla reporter, EGF-induced, beta-lactamase ratio, 5 h; at 7.69 µM (top of the series) unless noted
How it was run: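 AP-1-bla ME-180 cells with beta-lactamase reporter under AP-1 response element, stimulated with EC50 EGF; compounds titrated, 5 hours at 37 degrees Celsius. CCF4 read at 460/530 nm ratio; positive and negative modulators judged by AC50.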

[3] = target: Cytochrome P450 1A2 (Homo sapiens) (UniProt P05177); assay: p450-cyp1a2 (AID 410; calls by dose curve; also: potency is read from the fitted curve at half-maximal effect); conditions: recombinant CYP1A2, luciferin-ME demethylation, luminescence; series mostly up to 57 µM
Cytochrome P450 1A2 (Homo sapiens), sequence (P05177 whole entry, looked up): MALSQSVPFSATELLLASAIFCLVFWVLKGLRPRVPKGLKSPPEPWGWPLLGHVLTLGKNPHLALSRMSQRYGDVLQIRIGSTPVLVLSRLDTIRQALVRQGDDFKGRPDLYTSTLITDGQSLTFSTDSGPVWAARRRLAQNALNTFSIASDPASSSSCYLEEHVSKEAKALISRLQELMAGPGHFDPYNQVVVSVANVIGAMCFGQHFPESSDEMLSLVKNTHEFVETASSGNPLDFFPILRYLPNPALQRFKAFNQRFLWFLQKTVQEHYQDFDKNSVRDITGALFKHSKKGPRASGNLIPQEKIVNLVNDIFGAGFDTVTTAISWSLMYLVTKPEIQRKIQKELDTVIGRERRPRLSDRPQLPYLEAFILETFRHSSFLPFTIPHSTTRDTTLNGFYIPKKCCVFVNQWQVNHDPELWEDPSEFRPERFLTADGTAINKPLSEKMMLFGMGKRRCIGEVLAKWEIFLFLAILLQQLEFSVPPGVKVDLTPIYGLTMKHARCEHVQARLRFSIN
How it was run: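 O-Demethylation of luciferin 6' methyl ether by human CYP1A2 is monitored as luciferase luminescence. Substrate sits at Km (100uM); enzyme is 20nM. Values are scaled to 57 uM furafylline as maximal inhibition.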

[4] = NFAT Signaling Pathway (AID 444; active = well fitted curve in either direction with a large enough effect, not every such curve was filed as active;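 also: carbachol stimulus at about its EC50 of 1 µM final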); conditions: Jurkat NFAT-bla M1, carbachol, beta-lactamase ratio, 5 h; at 7.69 µM (top of the series) unless noted
How it was run: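 Read-out: CCF4 FRET ratio (460 nm/530 nm) after 1 h RT dye loading, used for %activity and AC50 from titration series. Cells: Jurkat NFAT-β-lactamase/M1 line, treated with compound plus 1 uM carbachol for 5 h, 37 °C.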

[5] = Stat Signaling Pathway (AID 446; active = well fitted curve in either direction with a large enough effect, not every such curve was filed as active;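 also: ME-180 cervical cancer cells given 40 pM IL-6 alongside compound; SIE-controlled beta-lactamase reporter measured as 460/530 nm FRET emission ratio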); conditions: ME-180 (cervical carcinoma) SIE beta-lactamase reporter, IL-6 stimulated, 5 h; at 7.69 µM (top of the series) unless noted
How it was run: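 Normalization used AC90 stimulation (300 pM IL-6) and AC90 inhibition (125 nM pan-JAK inhibitor at 40 pM IL-6). The underlying signal is SIE-driven beta-lactamase in ME-180 cells after 5 h IL-6 exposure with compound.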

[6] = target: Glucocorticoid receptor (Homo sapiens) (UniProt P04150); assay: GR-GFP Redistribution (AID 450;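 active = compounds whose dose series gives a full or clear partial fitted curve of increased nuclear translocation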; also: potency is read from the fitted curve at half-maximal effect); conditions: U2OS GR-GFP nuclear translocation, laser cytometry, 2 h
Glucocorticoid receptor (Homo sapiens), sequence (P04150 whole entry, looked up, the tested form may be a part): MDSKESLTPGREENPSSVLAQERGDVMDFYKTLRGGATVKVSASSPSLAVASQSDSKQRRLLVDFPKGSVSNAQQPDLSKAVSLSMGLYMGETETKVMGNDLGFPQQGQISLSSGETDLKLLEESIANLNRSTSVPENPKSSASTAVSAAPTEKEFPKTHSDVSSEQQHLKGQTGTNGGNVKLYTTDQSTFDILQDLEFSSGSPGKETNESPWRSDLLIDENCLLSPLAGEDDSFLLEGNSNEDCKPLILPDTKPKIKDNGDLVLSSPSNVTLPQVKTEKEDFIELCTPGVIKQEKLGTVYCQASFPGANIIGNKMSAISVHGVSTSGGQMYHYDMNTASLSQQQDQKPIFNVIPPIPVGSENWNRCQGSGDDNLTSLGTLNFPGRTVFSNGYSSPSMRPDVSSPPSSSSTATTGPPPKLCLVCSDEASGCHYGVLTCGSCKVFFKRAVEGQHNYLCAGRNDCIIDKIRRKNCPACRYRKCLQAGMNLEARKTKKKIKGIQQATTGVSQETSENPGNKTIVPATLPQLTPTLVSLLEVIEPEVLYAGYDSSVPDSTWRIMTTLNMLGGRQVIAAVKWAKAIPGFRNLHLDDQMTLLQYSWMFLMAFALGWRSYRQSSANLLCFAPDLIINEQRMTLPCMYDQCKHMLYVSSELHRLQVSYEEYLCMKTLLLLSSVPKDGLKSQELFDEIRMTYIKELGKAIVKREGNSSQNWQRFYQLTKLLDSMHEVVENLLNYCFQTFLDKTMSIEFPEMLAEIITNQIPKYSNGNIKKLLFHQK

[7] = target: Glucocorticoid receptor (Homo sapiens) (UniProt P04150); assay: GR-EFC Redistribution (AID 451; calls by dose curve; also: potency is read from the fitted curve at half-maximal effect); conditions: CHO-K1 GR-EFC translocation, beta-gal luminescence, 2 h
How it was run: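 Translocation of GR-ED fusion to nuclear EA restores b-gal, read by luminescence after 1 h room-temperature detection. Engineered CHO-K1 biosensor cells, 1,000/well, exposed 2 h at 37 C to titrations up to 46 uM final.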

[8] = target: Mitogen-activated protein kinase 10 (Mus musculus) (UniProt Q61831); assay: JNK3 AlphaScreen Assay (AID 530; active = well fitted curve in either direction with a large enough effect, not every such curve was filed as active;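 also: kinase came from lysate of stimulated human HepG2 cells; signal reports phosphorylation of biotinylated GST-cJun 1-79 at Ser73 with 10 µM ATP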); conditions: JNK3 lysate, c-Jun phosphorylation; series mostly up to 57.1 µM
How it was run: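 qHTS titrations with 15 min compound pre-incubation before adding ATP (10 uM final). Read-out: AlphaScreen of Ser73-phosphorylated biotin-GST-cJun using HepG2 lysate JNK3 activated by IL-1β and TNFα.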

[9] = target: 3',5'-cyclic-AMP phosphodiesterase 4B (Homo sapiens) (UniProt Q07343); assay: qHTS Assay for Inhibitors of PDE-IV (AID 607; active = well fitted activation curve with a large enough effect in the main read-out, with a control signal flat, not every such curve was filed as active); conditions: HEK293 ACTOne CNG channel cells, membrane potential fluorescence; series mostly up to 22.9 µM
3',5'-cyclic-AMP phosphodiesterase 4B (Homo sapiens), sequence (Q07343 whole entry, looked up): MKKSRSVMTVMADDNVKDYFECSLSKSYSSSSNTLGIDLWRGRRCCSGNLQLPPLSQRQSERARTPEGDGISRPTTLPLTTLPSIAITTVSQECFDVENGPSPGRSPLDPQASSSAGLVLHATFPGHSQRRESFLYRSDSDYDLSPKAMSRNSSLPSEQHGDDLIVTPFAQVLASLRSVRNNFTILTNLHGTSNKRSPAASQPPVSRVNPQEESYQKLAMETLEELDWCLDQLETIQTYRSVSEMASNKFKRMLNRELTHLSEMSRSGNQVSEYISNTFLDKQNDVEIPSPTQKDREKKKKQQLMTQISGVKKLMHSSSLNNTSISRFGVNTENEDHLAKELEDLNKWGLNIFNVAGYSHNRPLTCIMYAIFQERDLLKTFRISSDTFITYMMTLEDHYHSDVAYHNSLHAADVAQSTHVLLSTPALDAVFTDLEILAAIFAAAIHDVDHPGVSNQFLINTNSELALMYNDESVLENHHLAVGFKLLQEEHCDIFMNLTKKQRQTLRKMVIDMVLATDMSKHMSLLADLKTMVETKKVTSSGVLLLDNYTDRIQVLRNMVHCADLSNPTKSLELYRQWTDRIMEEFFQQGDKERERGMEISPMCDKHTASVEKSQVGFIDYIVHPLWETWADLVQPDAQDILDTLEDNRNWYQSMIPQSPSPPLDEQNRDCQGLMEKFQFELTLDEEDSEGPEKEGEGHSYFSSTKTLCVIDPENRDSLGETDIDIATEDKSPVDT
How it was run: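 HEK293 ACTOne cells with CNG channel (1000/well), endogenous PDE4; membrane potential dye, compounds up to 22.9 uM final. Fluorescence Ex 535/Em 590; RO 20-1724 (100 uM final) as reference.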

[10] = target: Cytochrome P450 3A4 (Homo sapiens) (UniProt P08684); assay: qHTS Assay for Activators of Cytochrome P450 3A4 (AID 885); conditions: recombinant CYP3A4, Luciferin-PPXE luminescence, 60 min; series mostly up to 57.1 µM; also: nearly all actives have a fitted effect of over 65% in size
Cytochrome P450 3A4 (Homo sapiens), sequence (P08684 whole entry, looked up): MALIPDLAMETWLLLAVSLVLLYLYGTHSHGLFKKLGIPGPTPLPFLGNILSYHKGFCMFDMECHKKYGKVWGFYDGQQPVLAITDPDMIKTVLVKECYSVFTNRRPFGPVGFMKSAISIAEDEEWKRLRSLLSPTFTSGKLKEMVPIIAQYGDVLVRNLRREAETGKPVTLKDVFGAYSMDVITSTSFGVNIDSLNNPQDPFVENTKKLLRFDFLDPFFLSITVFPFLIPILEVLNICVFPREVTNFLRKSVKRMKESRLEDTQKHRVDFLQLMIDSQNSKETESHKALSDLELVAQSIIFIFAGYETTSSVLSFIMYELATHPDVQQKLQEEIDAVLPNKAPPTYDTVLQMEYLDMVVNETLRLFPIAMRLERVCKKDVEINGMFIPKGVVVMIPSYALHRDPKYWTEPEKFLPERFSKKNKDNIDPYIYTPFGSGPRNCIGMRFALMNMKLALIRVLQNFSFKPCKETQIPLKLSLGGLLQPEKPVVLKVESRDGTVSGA
How it was run: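 Human CYP3A4 dealkylates Luciferin-PPXE to luciferin, which luciferase detection converts to light. Substrate was at its KM (25uM), buffer 200mM KPO4, reaction 60 min at RT.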

[11] = target: Dual specificity protein kinase CLK4 (Homo sapiens) (UniProt Q9HAZ1); assay: qHTS Assay for Inhibitors of CDC-like Kinase 4 (Kinase-Glo Assay) (AID 1770); conditions: recombinant Clk4, Kinase-Glo ATP depletion luminescence; series mostly up to 66.7 µM; also: nearly all actives have a fitted effect of over 65% in size
Dual specificity protein kinase CLK4 (Homo sapiens), sequence (Q9HAZ1 whole entry, looked up): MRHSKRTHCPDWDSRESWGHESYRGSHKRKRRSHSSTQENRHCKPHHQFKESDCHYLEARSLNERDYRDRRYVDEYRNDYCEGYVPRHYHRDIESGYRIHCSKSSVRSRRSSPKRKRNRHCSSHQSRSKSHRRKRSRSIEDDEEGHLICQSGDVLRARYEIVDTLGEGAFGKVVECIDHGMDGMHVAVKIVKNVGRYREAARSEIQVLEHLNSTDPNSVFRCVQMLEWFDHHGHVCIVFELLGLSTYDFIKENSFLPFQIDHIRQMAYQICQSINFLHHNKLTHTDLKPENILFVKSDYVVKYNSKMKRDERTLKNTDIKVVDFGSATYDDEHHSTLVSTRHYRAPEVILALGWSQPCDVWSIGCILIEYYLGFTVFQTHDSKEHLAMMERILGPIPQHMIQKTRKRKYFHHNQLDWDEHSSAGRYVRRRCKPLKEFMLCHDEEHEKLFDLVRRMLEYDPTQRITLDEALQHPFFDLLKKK
How it was run: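 Inhibition was judged from remaining ATP, measured by Ultra-Glo luciferase bioluminescence after Clk4 (25 nM) had acted on RS peptide at 1 uM ATP for 4.5 hours, room temperature.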

[12] = target: Dual specificity protein kinase CLK4 (Homo sapiens) (UniProt Q9HAZ1); assay: qHTS Assay for Inhibitors of CDC-like Kinase 4 (ADP-Glo Assay) (AID 1771); conditions: recombinant CLK4, ADP-Glo luminescence; series mostly up to 80 µM; also: nearly all actives have a fitted effect of over 70% in size
How it was run: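 Compounds are pin-transferred onto substrate mix (100 uM RS peptide, 1 uM ATP), then 25 nM Clk4 is added. After 1 hr at room temperature, ADP-Glo reagent runs 45 min, detection reagent 30 min, then luminescence is read.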

[13] = target: Dual specificity protein kinase CLK4 (Homo sapiens) (UniProt Q9HAZ1); assay: qHTS Assay for Inhibitors of CDC-like Kinase 4 (ADP-FP Assay) (AID 1795); conditions: Transcreener ADP fluorescence polarization; series mostly up to 50 µM;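 also: recombinant human CLK4 phosphorylating RS repeat peptide at 1 µM ATP; nearly all actives have a fitted effect of over 60% in size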
How it was run: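 Inhibition of ADP formation by 6.25 nM Clk4 is measured using 1 uM ATP and 100 uM RS repeat peptide over one hour. Produced ADP displaces a fluorescent tracer from antibody, lowering polarization.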

[14] = target: Ubiquitin carboxyl-terminal hydrolase 1 (Homo sapiens) (UniProt O94782); assay: Inhibitors of USP1/UAF1: Pilot qHTS (AID 504865); conditions: purified USP1/UAF1, Ub-rhodamine cleavage fluorescence; series mostly up to 54.9 µM;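 also: rhodamine fluorescence freed from ubiquitin-rhodamine substrate followed over time; top concentration of the series differs between compounds; nearly all actives have a fitted effect of over 35% in size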
Ubiquitin carboxyl-terminal hydrolase 1 (Homo sapiens), sequence (O94782 whole entry, looked up): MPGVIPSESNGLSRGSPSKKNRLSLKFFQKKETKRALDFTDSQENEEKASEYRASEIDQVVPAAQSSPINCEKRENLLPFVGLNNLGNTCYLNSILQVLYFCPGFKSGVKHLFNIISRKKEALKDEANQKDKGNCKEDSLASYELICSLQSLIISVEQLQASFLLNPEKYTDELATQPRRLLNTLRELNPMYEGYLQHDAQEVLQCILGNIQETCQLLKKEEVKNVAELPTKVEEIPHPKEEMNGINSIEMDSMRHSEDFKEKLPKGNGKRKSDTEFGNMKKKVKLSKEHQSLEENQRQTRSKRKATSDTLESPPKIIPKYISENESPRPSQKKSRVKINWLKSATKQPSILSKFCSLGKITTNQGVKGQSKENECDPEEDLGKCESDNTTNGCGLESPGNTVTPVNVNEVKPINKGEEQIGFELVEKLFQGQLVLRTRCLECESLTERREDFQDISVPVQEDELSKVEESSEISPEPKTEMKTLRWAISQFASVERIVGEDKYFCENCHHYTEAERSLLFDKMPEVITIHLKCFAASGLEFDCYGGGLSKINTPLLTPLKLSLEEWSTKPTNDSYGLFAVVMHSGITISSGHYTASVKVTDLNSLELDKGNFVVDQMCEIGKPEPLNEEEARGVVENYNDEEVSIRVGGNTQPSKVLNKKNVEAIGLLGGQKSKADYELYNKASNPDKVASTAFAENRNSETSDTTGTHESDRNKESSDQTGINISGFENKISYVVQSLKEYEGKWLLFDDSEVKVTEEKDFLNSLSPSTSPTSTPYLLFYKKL
How it was run: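 Kinetic fluorescence assay: 1nM USP1/UAF1, 15 min compound preincubation, then 150nM Ub-Rho; 480/540 nm.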

[15] = Primary qHTS for small molecule stabilizers of the endoplasmic reticulum resident proteome: Secreted ER Calcium Modulated Protein (SERCaMP) assay (AID 1508630); conditions: SH-SY5Y GLuc-SERCaMP (Gaussia luciferase released on ER calcium loss) secretion, thapsigargin, luminescence; series mostly up to 38.4 µM
How it was run: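 The SH-SY5Y reporter protocol was run at 3 concentrations up to 38.3 uM (primary) or 11 concentrations (follow-up): 16 h compound, 100 nM thapsigargin for 4 h, then extracellular luciferase luminescence.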

[16] = target: Cytochrome P450 3A4 (Homo sapiens) (UniProt P08684); assay: qHTS Assay for Inhibitors and Substrates of Cytochrome P450 3A4 (AID 884); conditions: recombinant CYP3A4, Luciferin-PPXE luminescence; series mostly up to 57.1 µM; also: potency is read from the fitted curve at half-maximal effect; nearly all actives have a fitted effect of over 50% in size
How it was run: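 Luminescent readout of luciferin produced by CYP3A4 (20 nM) dealkylation of Luciferin-PPXE, 25 uM (its KM). NADPH-driven reaction ran 60 min at RT after 10 min compound preincubation; data scaled to 57 uM ketoconazole as 100% inhibition.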

[17] = target: Cytochrome P450 2C19 (Homo sapiens) (UniProt P33261); assay: qHTS Assay for Inhibitors and Substrates of Cytochrome P450 2C19 (AID 899); conditions: recombinant CYP2C19, luciferin-H EGE luminescence; series mostly up to 57.1 µM; also: potency is read from the fitted curve at half-maximal effect; nearly all actives have a fitted effect of over 60% in size
Cytochrome P450 2C19 (Homo sapiens), sequence (P33261 whole entry, looked up): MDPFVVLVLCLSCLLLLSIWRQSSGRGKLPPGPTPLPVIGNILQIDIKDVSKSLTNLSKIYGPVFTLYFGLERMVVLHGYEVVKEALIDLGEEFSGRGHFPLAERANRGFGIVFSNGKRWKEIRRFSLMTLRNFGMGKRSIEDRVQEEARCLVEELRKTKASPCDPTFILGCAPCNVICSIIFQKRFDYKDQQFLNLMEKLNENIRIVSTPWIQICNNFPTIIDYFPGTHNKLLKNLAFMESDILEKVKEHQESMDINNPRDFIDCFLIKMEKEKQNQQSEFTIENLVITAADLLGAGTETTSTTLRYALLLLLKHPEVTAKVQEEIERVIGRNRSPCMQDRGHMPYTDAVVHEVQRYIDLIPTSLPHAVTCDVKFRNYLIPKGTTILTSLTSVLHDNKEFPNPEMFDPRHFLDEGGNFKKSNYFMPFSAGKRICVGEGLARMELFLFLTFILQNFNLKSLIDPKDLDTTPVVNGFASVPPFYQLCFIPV
How it was run: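 Luminescence readout of luciferin formed from 10uM Luciferin-H EGE (KM level) by 5 nM CYP2C19 in 50mM KPO4. 60 min NADPH-driven reaction at 37C after 10 min compound preincubation; data scaled to 57uM ketoconazole inhibition.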

| Compound | Potency [1] [µM] | activity change, negative = inhibition [2] [%] | Potency [3] | activity change, negative = inhibition [4] [%] | activity, negative = inhibition [5] [%] | Potency [6] [µM] | Potency [7] [µM] | Potency [8] | Potency [9] | Potency [10] | Potency [11] | Potency [12] | Potency [13] | Potency [14] | outcome [15] | Potency [16] | Potency [17] |
| --- | --- | --- | --- | --- | --- | --- | --- | --- | --- | --- | --- | --- | --- | --- | --- | --- | --- |
| Cc1cnc(CNc2ccnc(-c3ccccc3C)n2)cn1 | > 11.4 | 3.37 | 12.6 µM (active) | -3.78 | -1.97 | > 46 | > 46 | inactive | inactive | inactive | inactive | inactive | inactive | inactive | inactive | – | – |
| c1ccc(CNc2nc(-c3ccc4c(c3)OCO4)nc3ccccc23)cc1 | > 11.4 | -7.19 | 0.501 µM (active) | -23.9 | -13 | > 46 | > 46 | inactive | – | inactive | inactive | inactive | inactive | inactive | inactive | – | – |
| COc1ncc2nc(C)c(=O)n(CCc3ccccc3)c2n1 | > 11.4 | -1.51 | 2 µM (active) | -3.03 | -12.2 | > 9.22 | > 46 | inactive | – | inactive | inactive | inactive | inactive | inactive | inactive | – | – |
| Cc1ccccc1-c1cncnc1Nc1ccccc1 | > 11.4 | -10.9 | 15.8 µM (active) | -1.77 | 16 | > 46 | > 46 | inactive | – | inactive | inactive | inactive | inactive | inactive | inactive | 0.631 µM (active) | 3.16 µM (active) |
| COCCn1c(=O)c(-c2cc(F)cc(F)c2)nc2cncnc21 | > 11.4 | -5.19 | 2 µM (active) | 1.95 | -7.77 | > 9.22 | > 46 | inactive | inactive | inactive | inactive | inactive | inactive | inactive | inactive | – | – |
| O=c1c(-c2cc(F)cc(F)c2)nc2cncnc2n1C1CC1 | > 11.4 | -12 | 1.26 µM (active) | 2.52 | -11.9 | > 9.22 | > 46 | inactive | inactive | inactive | inactive | inactive | inactive | inactive | inactive | – | – |
| COc1ccc(-n2c(=O)c(-c3ccccc3)nc3cncnc32)cc1 | > 11.4 | -26.7 | 3.98 µM (active) | 8.64 | -9.27 | > 9.22 | > 46 | inactive | inactive | inactive | inactive | inactive | inactive | inactive | inactive | – | – |
| CN(C)C(=O)c1ccc(-c2cncnc2NCc2cccnc2)cc1 | > 11.4 | 22 | 5.01 µM (active) | 3.94 | 17.6 | > 46 | > 46 | inactive | inactive | inactive | inactive | inactive | inactive | inactive | inactive | – | 2.51 µM (active) |
| CN(C)c1cc(-c2cccc(NS(C)(=O)=O)c2)ncn1 | > 11.4 | 3.12 | 1.26 µM (active) | 18.4 | 1.39 | > 46 | > 46 | inactive | – | inactive | inactive | inactive | inactive | inactive | inactive | – | – |
| CS(=O)(=O)Nc1cccc(-c2cncnc2NCc2cccnc2)c1 | > 11.4 | 10.9 | 15.8 µM (active) | -3.98 | -1.28 | > 46 | > 46 | inactive | inactive | inactive | inactive | inactive | inactive | inactive | inactive | – | 3.16 µM (active) |
| COc1ccc(-n2c(=O)c(C)nc3cnc(N4CCOCC4)nc32)cc1 | > 11.4 | -10.2 | 12.6 µM (active) | 3.24 | -6.68 | > 9.22 | > 46 | inactive | inactive | inactive | inactive | inactive | inactive | inactive | inactive | – | – |
| CN(C)C(=O)c1ccc(-c2cncnc2Nc2ccccc2)cc1 | > 11.4 | -7.47 | 31.6 µM (active) | 1.8 | -6.42 | > 46 | > 46 | inactive | inactive | inactive | inactive | inactive | inactive | inactive | inactive | – | – |
